Measurements from PubChem BioAssay.

Key:
[1] = system: Human papillomavirus type 1a protein E7 (residues 44-93); assay: HPV1a E7 fragment binders on microarrays, primary screen, biochemical, small-molecule microarray, residues 44-93, 635 nm fluorescence (AID 1108); settings: small-molecule microarray binding, fluorescence 635 nm; higher = more signal;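 note: E7 fragment applied at 1 µg/mL in TBST for 1 h at 4 C; score combines spot fluorescence with its signal to noise ratio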
[2] = modulators of HCV replicon luciferase signal, primary screen, HCV replication inhibitor project, Huh7 cells, luciferase reporter (AID 1109); settings: 48 h, higher = more signal;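 note: huh7 hepatoma cells harbouring a luciferase neomycin HCV replicon reporter; luciferase luminescence as measure of HCV replicon replication; test concentration not given here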
[3] = molecular target: Left-right determination factor 2 (Homo sapiens) (UniProt O00292); assay: LEFTY2 binders on small-molecule microarrays, primary screen, biochemical, small-molecule microarray, 635 nm fluorescence scan (AID 1110); settings: LEFTY2 binding, higher = more signal
[4] = molecular target: Calmodulin-1 (Homo sapiens) (UniProt P0DP23); assay: CALM1 binders on microarrays, EGTA buffer, profiling panel, biochemical, small-molecule microarray, Cy5-labelled CALM1 (AID 1111); settings: Cy5-CALM1 binding fluorescence, higher = more signal;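 note: labelled calmodulin applied in Tris saline Tween buffer holding calcium plus EGTA and DTT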
[5] = molecular target: Calmodulin-1 (Homo sapiens) (UniProt P0DP23); assay: calcium-bound CALM1 binders on microarrays, profiling panel, artefact control for SMM control-protein annotation, biochemical, small-molecule microarray, Cy5-labelled CALM1, plus calcium (AID 1112); settings: Cy5-CALM1 binding fluorescence, higher = more signal;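 note: score merges spot fluorescence with signal to noise from triplicate slides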
[6] = small-molecule microarray binders of probe aWnt5a, primary screen, biochemical, biotinylated probe, 635/667 nm fluorescence (AID 1113); settings: higher = more signal;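 note: score merges 667 nm fluorescence intensity with signal-to-noise per printed feature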
[7] = small-molecule microarray binders of probe aShh, primary screen, biochemical, biotinylated probe, 635/667 nm fluorescence (AID 1114); settings: higher = more signal;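 note: probe is biotin-labelled aShh protein from a stem cell growth factor screen; measures binding of labelled protein to compounds printed on the slide; score merges feature fluorescence at 667 nm with signal-to-noise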
[8] = small-molecule microarray binders of probe aNog, primary screen, biochemical, biotinylated probe, 635/667 nm fluorescence (AID 1115); settings: higher = more signal;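 note: probe is biotinylated aNog protein used at 0.15 µg/mL for 1 h at 4 C; z-score combines 667 nm fluorescence of each spot with its signal to noise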
[9] = molecular target: Torsin-1A-interacting protein 1 (Homo sapiens) (UniProt Q5JTV8); assay: LAP1 binders from COS7 cell lysate, primary screen, small-molecule microarray, 635/667 nm fluorescence (AID 1116); settings: COS7-hLAP1 lysate binding, 635 nm fluorescence, higher = more signal
[10] = molecular target: Alpha-bungarotoxin (Bungarus multicinctus) (UniProt P60615); assay: alpha-bungarotoxin binders on microarray, profiling panel, artefact control for SMM control protein annotation, biochemical, small-molecule microarray, Alexa647 label, 635/667 nm fluorescence (AID 1117); settings: alpha-BTX-A647 binding fluorescence, higher = more signal
Alpha-bungarotoxin (Bungarus multicinctus), sequence (P60615 whole entry, looked up): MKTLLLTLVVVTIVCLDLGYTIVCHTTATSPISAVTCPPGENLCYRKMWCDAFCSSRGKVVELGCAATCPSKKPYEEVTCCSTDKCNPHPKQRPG

Left-right determination factor 2 (Homo sapiens), sequence (O00292 whole entry, looked up): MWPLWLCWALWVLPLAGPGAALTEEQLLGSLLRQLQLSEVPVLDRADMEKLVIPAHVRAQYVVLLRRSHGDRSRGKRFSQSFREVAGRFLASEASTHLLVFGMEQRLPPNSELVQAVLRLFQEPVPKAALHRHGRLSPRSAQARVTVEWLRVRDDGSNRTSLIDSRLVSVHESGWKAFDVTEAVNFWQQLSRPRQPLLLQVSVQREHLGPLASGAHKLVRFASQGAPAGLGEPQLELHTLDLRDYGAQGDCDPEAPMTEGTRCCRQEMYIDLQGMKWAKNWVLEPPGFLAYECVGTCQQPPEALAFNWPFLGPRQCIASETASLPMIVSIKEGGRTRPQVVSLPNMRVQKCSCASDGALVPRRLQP
Torsin-1A-interacting protein 1 (Homo sapiens), sequence (Q5JTV8 whole entry, looked up): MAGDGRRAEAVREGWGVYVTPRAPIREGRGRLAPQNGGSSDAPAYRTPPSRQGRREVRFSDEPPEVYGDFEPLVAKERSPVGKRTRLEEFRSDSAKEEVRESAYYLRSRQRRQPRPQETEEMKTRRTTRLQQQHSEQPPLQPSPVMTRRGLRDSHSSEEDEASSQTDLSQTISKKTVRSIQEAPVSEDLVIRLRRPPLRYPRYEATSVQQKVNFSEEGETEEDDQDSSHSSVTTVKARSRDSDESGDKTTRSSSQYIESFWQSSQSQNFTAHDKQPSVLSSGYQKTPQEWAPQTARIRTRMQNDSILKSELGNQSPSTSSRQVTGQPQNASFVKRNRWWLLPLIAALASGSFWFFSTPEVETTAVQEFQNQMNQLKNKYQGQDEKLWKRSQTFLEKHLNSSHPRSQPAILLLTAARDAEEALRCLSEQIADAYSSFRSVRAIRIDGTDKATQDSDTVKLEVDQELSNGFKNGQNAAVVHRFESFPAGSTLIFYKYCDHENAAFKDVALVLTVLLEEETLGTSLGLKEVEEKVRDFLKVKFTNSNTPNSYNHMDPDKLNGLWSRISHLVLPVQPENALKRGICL

SMILES | composite z-score [1] | z-score [2] | composite z-score [3] | composite z-score [4] | composite z-score [5] | composite z-score [6] | composite z-score [7] | composite z-score [8] | composite z-score [9] | composite z-score [10]
COc1ccc([Si](C)(C)[C@@H]2[C@@H](CC(=O)N3Cc4ccccc4C[C@H]3CO)O[C@]3(C(=O)N(Cc4cccc(N5CCC5=O)c4)c4ccccc43)[C@H]2C)cc1 | 1.12 | -3.58 | 0.558 | 0.18 | 0.0915 | -0.1 | -0.0709 | 0.0001 | 0.111 | 1.08
C[N+](C)(C)CCCCCCNC(=O)[C@H]1C[C@H]2C(=O)N[C@@H](Cc3ccccc3)C(=O)N2[C@H]1c1cccc(OCCO)c1 | 0.658 | 0.487 | 0.642 | -0.96 | -1.03 | -0.184 | -0.243 | -0.234 | 0.944 | -0.049
COCCOC(=O)N1C(=O)[C@@]2(c3cc(C#CC4=CCCCC4)ccc31)[C@H](c1ccc(OCCO)cc1)N1[C@H](c3ccccc3)[C@H](c3ccccc3)OC(=O)[C@H]1[C@@H]2C(=O)N1CCc2cc(OC)c(OC)cc2C1 | 1.24 | -0.829 | 1 | 0.933 | 0.43 | 0.139 | 0.0611 | 0.121 | 1.71 | 0.595
O=C1O[C@@H](c2ccccc2)[C@@H](c2ccccc2)N2[C@@H](c3ccc(OCCO)cc3)[C@]3(C(=O)Nc4ccc(C#CC5=CCCCC5)cc43)[C@@H](C(=O)N3CCCCCCC3)[C@H]12 | 1.45 | -1.58 | 1.59 | 2.33 | 1.14 | 1.21 | 2.92 | 3.02 | 4.33 | 2.54
C=C(CCCC)C(=O)CC[C@@H](OC(C)=O)c1ccc(CO)o1 | 0.0497 | -1.21 | 0.523 | -0.854 | -1.12 | -0.18 | -0.206 | 0.0417 | 2.04 | -0.217
CC(C)NC(=O)[C@@H]1c2ccccc2C(=O)N(C(C)C)[C@H]1c1ccc(CO)cc1 | 1.42 | -0.152 | -0.597 | -0.639 | -0.128 | -0.228 | -0.291 | -0.196 | 1.69 | -0.558
OB1C=CCC(CCc2ccccc2)O1 (stereo not given) | -1.86 | 1.1 | -0.32 | -0.961 | -0.455 | -0.263 | -0.117 | -0.39 | 0.363 | -0.725
C=CC1c2cc(O)c(OC)cc2CCN1Cc1cccc(OC(F)(F)F)c1 (stereo not given) | 0.625 | -1.79 | -0.154 | 0.667 | -0.566 | -0.175 | -0.0146 | -0.483 | 0.828 | 0.39
CC(C)(C)OC(=O)CC[C@@]1(C(=O)N2CCCCC2)N=C(c2ccc(OCCCO)cc2)O[C@@H]1c1ccccc1 | 1.44 | -1.49 | 0.0209 | 1.72 | -0.0506 | 0.168 | 0.476 | 0.414 | 0.774 | 0.873
COCC(=C=CC[C@@H](O)c1ccc(OCCO)cc1)C[C@@H](O)c1ccccn1 | 0.518 | -1.24 | 0.33 | -0.336 | -0.125 | 0.0173 | 0.227 | -0.0184 | 0.407 | 0.338
O=C1N(CCS(=O)(=O)c2ccccc2)c2ccccc2[C@@H]2OC(c3ccc(OCCCO)cc3)=N[C@]12Cc1ccccc1 | 1.34 | -1.94 | 0.248 | 0.835 | -0.387 | -0.124 | -0.24 | -0.12 | 0.309 | 1.32
COc1ccc(CCNC(=O)[C@@]2(C)c3ccccc3C(=O)N(c3ccc(C)cn3)[C@H]2c2ccc(CO)cc2)cc1 | -0.992 | -0.583 | -0.839 | -0.4 | -0.141 | -0.096 | 1.9 | -0.118 | 0.56 | -0.438
[N-]=[N+]=NCc1ccccc1[C@@H]1OC(c2ccc(OCCCO)cc2)=N[C@]1(CCS(=O)(=O)c1ccccc1)C(N)=O | 1.5 | 1.35 | 0.767 | 0.731 | 0.242 | 0.164 | 0.5 | 0.769 | 1.81 | 2.19
CCOC(=O)C[C@H]1[C@H](OC(=O)c2ccc(C(=O)c3ccccc3)cc2)[C@@H](NC(=O)c2ccccc2)c2cc(OCCCO)ccc2N1C(=O)c1ccccc1 | 1.09 | -1.33 | 0.224 | 0.461 | 0.168 | 0.0102 | -0.0769 | -0.234 | 0.63 | 0.872
COc1ccc(C(=O)Nc2ccc(CN3C(=O)[C@]4(O[C@H](CC(=O)N5CCC[C@H]5CO)[C@@H]([Si](C)(C)c5ccc(OC)cc5)[C@@H]4C)c4ccccc43)cc2)cc1 | 1.4 | -3.86 | 0.471 | 0.453 | -0.171 | -0.0445 | 0.0639 | 0.116 | 1.08 | 0.748
C=C(C)[C@@H]1CC=C(C(O)C2C=CC3C(=O)NC(=O)C3N2Nc2ccc(Cl)cc2Cl)CC1 (stereo not given in full) | 0.762 | -0.537 | 0.216 | 2.19 | 1.21 | 0.0328 | -0.0271 | 1.61 | 0.584 | 2.26
COCCOC(=O)N1C(=O)[C@@]2(c3cc(C#CCCO)ccc31)[C@H](c1ccc(OCCO)cc1)N1[C@H](c3ccccc3)[C@H](c3ccccc3)OC(=O)[C@H]1[C@@H]2C(N)=O | 1.44 | -1.13 | 0.606 | 0.852 | 0.278 | 0.0136 | 0.171 | 0.226 | 0.918 | 0.338
